# Assay outcomes as filed in PubChem.
# SF1 inhibitor = blocks the human nuclear receptor SF-1. inhibition, % at 10 µM. Q13285. AID 525. 65,000 tested, 0.55% active. CHO-K1 Gal4-SF-1 LBD luciferase reporter;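 active means inhibition above the mean inhibition of all tested compounds plus 3 SD, cut at about 48% in these data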
# Target sequence (Q13285 whole entry, looked up, the tested form may be a part): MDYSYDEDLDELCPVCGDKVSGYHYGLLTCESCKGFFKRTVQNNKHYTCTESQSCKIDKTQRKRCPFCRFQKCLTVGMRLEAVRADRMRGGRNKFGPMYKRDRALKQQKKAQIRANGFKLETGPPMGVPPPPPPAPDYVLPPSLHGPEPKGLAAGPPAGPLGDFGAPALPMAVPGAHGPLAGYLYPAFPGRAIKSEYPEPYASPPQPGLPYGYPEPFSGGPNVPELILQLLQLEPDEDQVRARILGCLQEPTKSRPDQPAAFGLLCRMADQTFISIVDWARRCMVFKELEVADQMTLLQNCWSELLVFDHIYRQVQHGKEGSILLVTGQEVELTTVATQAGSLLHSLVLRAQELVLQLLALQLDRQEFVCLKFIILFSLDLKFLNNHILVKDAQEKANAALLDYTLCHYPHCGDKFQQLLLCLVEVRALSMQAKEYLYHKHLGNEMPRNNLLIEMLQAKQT
# A number is an active result; 0 = inactive. This excerpt belongs to a sample that is enriched for hits.
SMILES,SF1 inhibitor
O=C(/C=C\Nc1cccc(F)c1)c1ccc2c(c1)OCO2,58
CC(C)COC(=O)N(C)c1ccc(C(O)(C(F)(F)F)C(F)(F)F)cc1,0
O=C1CCCC2=C1C(c1ccco1)Nc1ccc3ccccc3c12 (configuration not stated),0
CN(C)CCCOC(=O)c1ccc(Br)cc1,0
CC(=O)NCc1ccc(-c2csc(N)n2)s1,0
O=C1/C(=C/Nc2ccc3c(c2)OCO3)CCc2ccccc21,74
COc1ccc(C2(CN(C(C)=O)C(C)=O)CCCC2)cc1OC,0
C=CCOC(=O)c1sc(NC(=O)c2ccco2)nc1C,0
O=C(CCc1c[nH]c2ccccc12)NCC1CCCO1 (configuration not stated),0
CNC(=O)NC(=O)COC(=O)CCCOc1ccc(OC)cc1,0
O=C(OCC(=O)N1CCOCC1)C(c1ccccc1)c1ccccc1,0
O=C(OCC#CCSc1nc2ccccc2o1)c1ccco1,0
COc1cccc(-c2nnc(Nc3nc4c(F)cccc4s3)o2)c1,0
O=C(CN1CCOc2ccccc21)NC1CC1,0
Fc1ccc2[nH]c3c(N4CCN(c5ccccc5)CC4)ncnc3c2c1,59.6
Cc1ccnc2ccc(-c3nc4ccccc4o3)cc12,0
CCc1nc2oc3ccccc3c(=O)c2c(=O)n1-c1ccccc1,0
O=C(NCCc1ccccc1)c1cc(-c2ccc3c(c2)OCO3)on1,0
CN(C)CCOC(=O)C1(c2ccccc2)CCOCC1,0
O=C(CSc1nnc(COc2cccc3cccnc23)o1)N1CCc2ccccc21,53.4
CCN1CCN(Cc2nc3c(c(=O)n(C)c(=O)n3C)n2CCCc2ccccc2)CC1,0
Cc1cc(C(=O)OCC(=O)N2CCc3ccccc32)c(C)o1,0
O=C1C/C(=C/NCc2ccccc2)C(=O)N1,0
CC(C)C1N=C2c3ccccc3N=C(SCc3cc(=O)n4ccccc4n3)N2C1=O (configuration not stated),0
c1ccc(N2CCN(c3nc(-c4ccccn4)nc4ccccc34)CC2)cc1,51.8
SMILES,SF1 inhibitor
O=C(C1COc2ccccc2O1)N1CCc2ccccc21 (configuration not stated),0
Cn1c(=O)oc2cc(S(=O)(=O)N3CCC(N4CCCCC4)CC3)ccc21,0
O=C(Nc1ccc(-c2cn3ccsc3n2)cc1)c1ccc(F)c(S(=O)(=O)N2CCOCC2)c1,0
O=C(CN(c1ccc2c(c1)OCCO2)S(=O)(=O)c1ccccc1)NCc1ccco1,0
CCC1CCc2c(sc(NC(=O)c3ccoc3C)c2C(N)=O)C1 (configuration not stated),0
Cn1c(COc2ccc3ccccc3c2)nnc1SCC(=O)O,0
Cn1c(N)c(C(=O)CSc2nc3ccccc3n2-c2ccccc2)c(=O)n(C)c1=O,0
O=C(CN1C(=O)CSC1=O)N1CCc2ccccc2C1,0
CCc1ccccc1N(CC(=O)NCc1ccco1)C(=O)c1snc(C(N)=O)c1N,0
Oc1ccc(-c2nnc(SCC3CCCCC3)o2)cc1,0
Cc1ccccc1NC(=O)N1CCCC(c2nc(-c3ccc(C(C)C)cc3)no2)C1 (configuration not stated),51
O=c1[nH]c2cccnc2n1Cc1ccco1,0
COc1cccc2c1C(=O)c1c(O)c3c(c(O)c1C2=O)C[C@@](O)(C(C)=O)C[C@@H]3O[C@H]1C[C@H](N)[C@H](O)[C@H](C)O1,89.3
CC(=O)Nc1ccc(-n2c(C)c(C(C)=O)c(C(C)=O)c2C)cc1,0
Cc1ccccc1NS(=O)(=O)c1ccc(OCC(=O)N2CCCC2)cc1,0
O=c1[nH]c2c(s1)C=Nc1ccccc1N2,0
O=c1[nH]c(CN2CCN(Cc3ccccc3)CC2)nc2sc3c(c12)CCC3,0
O=C1c2ccccc2C(=O)C1c1nccc2ccccc12,59.8
CCSc1nc2c(cnn2-c2ccc(C)cc2)c(=O)[nH]1,0
CCOC(=O)c1ccc(NC(=O)N(CC)CC)cc1,0
CC(C)c1ccc(NC(=O)C2CCCN(S(=O)(=O)c3cnc[nH]3)C2)cc1 (configuration not stated),0
CN1C(=O)c2ccc(C(=O)NC3CCCCC3)cc2C1=O,0
Cc1nn(Cc2ccccc2Cl)c2sc(C(=O)OC3CCCC3=O)cc12 (configuration not stated),0
O=C(c1ccccc1F)N1CCN(S(=O)(=O)c2ccc(S(=O)(=O)N3CCCCC3)cc2)CC1,0
COc1ccc(C)cc1NC(=O)NC1CCN(Cc2ccccc2)CC1,0
SMILES,SF1 inhibitor
c1coc(CNc2nc3sc4c(c3c3ncnn23)CCCC4)c1,0
CC1CCCCC1NS(=O)(=O)c1ccc(S(=O)(=O)NCc2ccncc2)cc1 (configuration not stated),69.8
CCOC(=O)c1nnn(-c2nn3nnnc3c3ccccc23)c1C,0
CCOc1ccc(-c2cc(CCCC(=O)NCCc3ccc(OC)c(OC)c3OC)no2)cc1,52
Cc1ccc2c(COC(=O)C3=COCCO3)cc(=O)oc2c1,0
N=c1c2c3c(sc2nc2n1CCCCC2)CCCCC3,0
